Reference: PubChem BioAssay AID2576 (National Center for Advancing Translational Sciences (NCATS), 2010)
Where “and” joins values, the source holds several entries; their conditions need not be identical. Equal values may be shown once. Inconclusive results are not listed. Calls of active or inactive are those of the source. Calls follow the shape of the dose curve; as a rule, active = well fitted activation curve with a large enough effect; inconclusive = small, poorly fitted or top-dose-only effect, or effect the other way; inactive = flat fitted curve, though single readings scatter.

These molecules were tested against Pyruvate kinase PKM (Homo sapiens) (UniProt P14618) (assay: Secondary LDH Assay for Activators of Human Pyruvate Kinase M2 isoform: for Probe SAR). Conditions: purified hPK-M2, LDH-coupled NADH fluorescence kinetic; series mostly up to 58.4 µM.
Description: NIH Chemical Genomics Center [NCGC] Matthew G. Vander Heiden, M.D., Ph.D. [Harvard Medical School, 77 Avenue Louis Pasteur, Boston, MA 02115] NCGC Assay Overview: Human pyruvate kinase muscle 2 (hPK-M2)enzyme was supplied as a highly purified (>95% pure) preparation from Harvard Medical School and a secondary assay was used to evaluate compounds. This assay couples the formation of pyruvate from hPK-M2 using lactate dehydrogenase (LDH) and NADH. The depletion of NADH is followed in a fluorescent-based kinetic assay that follows the formation of pyruvate to lactate, as catalyzed LDH (described by Hannaert et al., 2002)1 Pyruvate kinase substrates, PEP and ADP, were present in the assay at 0.1 mM and 4 mM respectively. In this kinetic assay initial rates were determined by following the fluorescence of NADH depletion.
NCGC Assay Protocol Summary: Three uL of substrate mix (final concentration, 50 mM Tris-Cl pH 8.0, 200 mM KCl, 15 mM MgCl2, 0.1 mM PEP, 4.0 mM ADP, and 0.2 mM NADH) was dispensed into black-solid 1536 well plates. 23 nL of compounds were delivered by a pin tool and 1 uL of enzyme mix (final concentrations, 10 nM hPK-M2 and 1 uM of LDH) was added. Plates were immediately placed in ViewLux (Perkin Elmer) and NADH fluorescence was determined at 30 second exposure intervals for between 3 and 6 minutes. Data were normalized to the uninhibited and EC100 activation using known activators such as fructose-bis-phosphate.

Pyruvate kinase PKM (Homo sapiens), sequence (P14618 whole entry, looked up, canonical isoform): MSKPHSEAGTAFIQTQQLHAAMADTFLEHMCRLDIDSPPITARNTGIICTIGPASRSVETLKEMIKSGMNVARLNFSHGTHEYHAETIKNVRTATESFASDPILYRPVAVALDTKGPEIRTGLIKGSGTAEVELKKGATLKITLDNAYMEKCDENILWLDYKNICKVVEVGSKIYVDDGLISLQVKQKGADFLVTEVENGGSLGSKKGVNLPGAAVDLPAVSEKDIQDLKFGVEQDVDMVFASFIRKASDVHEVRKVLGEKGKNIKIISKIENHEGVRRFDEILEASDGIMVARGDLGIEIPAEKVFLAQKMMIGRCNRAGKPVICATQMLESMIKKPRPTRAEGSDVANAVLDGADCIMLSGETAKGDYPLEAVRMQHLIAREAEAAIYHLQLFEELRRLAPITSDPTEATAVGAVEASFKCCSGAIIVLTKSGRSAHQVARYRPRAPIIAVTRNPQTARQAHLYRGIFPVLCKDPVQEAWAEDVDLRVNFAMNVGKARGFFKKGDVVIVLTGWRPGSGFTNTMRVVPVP

Potency, inactive:
O=C1c2ccccc2C(=O)N1Cc1ccncc1
COc1ccc(S(=O)(=O)Nc2ccc(C)c(C)c2)cc1
Cc1ccc(NS(=O)(=O)c2cccc(Cl)c2)cc1C
O=C1c2ccccc2C(=O)N1Cc1cccnc1
Cc1ccc2nc(-c3ccncc3)c(Nc3ccccc3)n2c1
CC(=O)Nc1ccc(S(=O)(=O)Nc2ccc(C)c(C)c2)cc1
O=C1c2ccccc2C(=O)N1c1ccccc1O
O=C1CCc2cc(S(=O)(=O)Nc3ccccn3)ccc2N1
O=C1c2ccccc2C(=O)N1c1cccc(O)c1
COc1cccc(OC2=NS(=O)(=O)c3ccccc32)c1
O=S1(=O)N=C(Oc2ccc(Cl)cc2)c2ccccc21
Cc1cc(N2C(=O)c3ccccc3C2=O)n[nH]1
Cc1ccc(NS(=O)(=O)c2ccc(-c3ccccc3)cc2)cc1C
CNc1cccc(S(=O)(=O)N2CCN(S(=O)(=O)c3ccc4c(c3)OCCO4)CC2)c1
Cc1ccc(NS(=O)(=O)c2ccc(F)cc2)cc1C
O=C1c2ccccc2C(=O)N1c1cc(=O)c2ccccc2[nH]1
COc1cccc(N2C(=O)c3ccccc3C2=O)c1
Cc1ccc(N2C(=O)c3ccccc3C2=O)c(C)c1
O=C1c2ccccc2C(=O)N1c1cccc2ccncc12
Cc1ccc(NS(=O)(=O)c2cccc(C(=O)O)c2)cc1C
Cc1ccc(NS(=O)(=O)c2cc3c(cc2-c2cn[nH]c2)NC(=O)CO3)cc1C
O=C1CCc2cc(S(=O)(=O)Nc3ccncc3)ccc2N1
COc1ccc(N2C(=O)c3ccccc3C2=O)cc1
Cc1ccc(-c2nc3cnccn3c2Nc2ccc(C(C)C)cc2)o1
O=C1c2ccccc2C(=O)N1Cc1ccccn1
O=C1c2ccccc2C(=O)N1c1ccc(O)cc1
Fc1ccccc1-c1ccc(-c2nc3ccc(Cl)cn3c2Nc2ccc(Cl)cc2)o1
COc1ccc(NS(=O)(=O)c2ccc3c(c2)CCC(=O)N3)cc1
O=C1CCc2cc(S(=O)(=O)Nc3cccc(-c4ccccc4)c3)ccc2N1

Potency, active:
Cc1ccc(NS(=O)(=O)c2cc3c(cc2C)NC(=O)CO3)cc1C 1.03 µM
COc1cccc(Cn2ncc3c4sc(S(C)=O)cc4n(C)c3c2=O)c1 (stereo not drawn) 410 nM and 206 nM
Cc1ccccc1NS(=O)(=O)c1ccc2c(c1)CCC(=O)N2 6.51 µM
O=S(=O)(c1ccc2c(c1)OCCO2)N1CCN(S(=O)(=O)c2c(F)cccc2F)CC1 5.8 µM
Cc1ccc(NS(=O)(=O)c2ccc3c(c2)N(C)C(=O)CO3)cc1C 1.46 µM
Cc1cc2c(s1)c1cnn(Cc3cc(F)ccc3F)c(=O)c1n2C 0.447 µM
Cc1ccc(NS(=O)(=O)c2cc3c(cc2Cl)CCC(=O)N3)cc1C 0.461 µM
Cn1c2cc(S(C)=O)sc2c2cnn(Cc3cccc(O)c3)c(=O)c21 (stereo not drawn) 1.03 µM
Cc1ccc2nc(-c3ccc(C)o3)c(Nc3ccc4c(c3)OCO4)n2c1 29.1 µM
